Bioassay records from PubChem.
HTT-AS act: HTT-AS promoter activation; HEK293 HTT-AS promoter firefly luciferase reporter, 24 h; response scale: percent change from vehicle, -100% = no light; Potency, µM (top dose mostly 57.5 µM), for inactives: at the highest dose activity change, positive = activation, hits mostly activators; 48,000 tested, 0.24% active; note: potency is the fitted concentration of half-maximal effect; nearly all actives have a fitted effect of over 55% in size
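Firefly luciferase signal from promoter-reporter HEK293 cells was scaled between vehicle (0%) and zero RLU (-100%). Compounds were tested at final concentrations of up to 57.5 uM over 24 h at 37 degrees C. PTC124 at 50 uM final served as control inhibitor.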
HTT prom inh: inhibitors of huntingtin promoter activity; HEK293 HTT promoter firefly luciferase reporter, 24 h; 48,000 tested, 0.93% active; Potency, µM (titrated, usually from 57.5 µM), inactives show at the top dose activity change, negative = inhibition, actives largely listed as inhibitors; AID 1508623; note: potency is the fitted concentration of half-maximal effect; nearly all actives have a fitted effect of over 50% in size
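HEK293 cells carrying firefly luciferase reporters were seeded at 2,500 per well in Opti-MEM and cultured for 24 h. They were then treated with compounds at up to 57.5 uM final for 24 h at 37 degrees C before Dual-Glo luminescence readout.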
NTMT1 inhibitor: NTMT1 methyltransferase inhibition; Q9BV86; NTMT1 MTase-Glo SAH luminescence, purified enzyme; Potency, µM (series often up to 114 µM), without a hit: top-dose activity change, negative = inhibition, actives largely listed as inhibitors; 59,000 tested, 2.5% active;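 note: potency is the fitted concentration of half-maximal effect; plate controls were DMSO vehicle for no effect and no enzyme for full effect; nearly all actives have a fitted effect of over 65% in size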
Target sequence (Q9BV86 whole entry, looked up): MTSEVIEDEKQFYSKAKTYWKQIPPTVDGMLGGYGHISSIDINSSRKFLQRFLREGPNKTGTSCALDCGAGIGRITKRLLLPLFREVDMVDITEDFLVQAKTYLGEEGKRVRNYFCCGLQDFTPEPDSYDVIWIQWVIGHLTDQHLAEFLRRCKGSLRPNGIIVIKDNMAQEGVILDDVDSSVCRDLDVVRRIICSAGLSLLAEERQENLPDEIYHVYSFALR
DRV1 agonist: activates human resolvin D1 receptor GPR32 | O75388 | CHO-K1 GPR32 beta-arrestin PathHunter luminescence, 90 min; zero percent set by DMSO-only wells | activation, % at 76.9 µM | 48,000 tested, 2.5% active;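 active = activation of at least 60% and not above a set upper limit, about 1 call in 100 departs from these limits; inconclusive = activation of 40% to 60%, or above that upper limit; inactive = activation under 40%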; note: 0% is about no effect
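Agonism was scored by beta-Gal fragment complementation (chemiluminescent read, 1 h detection at ambient temperature) reporting beta-arrestin binding to GPR32 in engineered CHO-K1 cells. Compound treatment lasted 90 min at 37 C, normalized to a DMSO basal control.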
* hit, by the source's call; ? = inconclusive; . = no result shown; ! = a repeat was not active; [ ] = another dose, or the depositor's remark. In the library only some 4.6% were active in any assay of this set; here they are far more common. Unless noted, calls come from the whole dose curve; as a rule, active = well fitted curve in the direction sought with a large enough effect; inconclusive = small, poorly fitted or top-dose-only effect, or another doubt; inactive = no such curve, though single readings can be large; an effect the other way counts as inactive or inconclusive.

SMILES	HTT-AS act	HTT prom inh	NTMT1 inhibitor	DRV1 agonist
OC[C@H]1O[C@@H](S[C@@H]2O[C@H](CO)[C@H](O)[C@H](n3cc(-c4cccc(F)c4)nn3)[C@H]2O)[C@H](O)[C@@H](n2cc(-c3cccc(F)c3)nn2)[C@H]1O	.	.	12%	.
O=C(NCc1cccc(F)c1)c1ccc(NC(=O)c2nsc3ccccc23)cc1	?	?	45µM*	-12
C=CCc1cccc(CNc2ccc(S(=O)(=O)Nc3nccs3)cc2)c1O	.	.	9%	.
CN(Cc1ccccc1)c1ccc(-c2nc(-c3ccccn3)no2)cc1[N+](=O)[O-]	?	-8%	-17%	30
CC(C)(C)c1ccc(-c2nc(SCC(=O)Nc3ccc(Cl)cc3)[nH]c(=O)c2C#N)cc1	-10%	-15%	20µM*	3
Cc1c(Cl)cccc1NS(=O)(=O)c1ccc2[nH]cc(C(=O)NC3CCCC3)c(=O)c2c1	-47%	?	0%	101*
CCCCCCNC(=O)CCc1c(C)nc2nc(-c3cc(OC)cc(OC)c3)nn2c1C	-16%	-16%	89µM*	-1
COc1ccccc1NC(=O)OCC1CCN(C(=O)OC(C)(C)C)CC1	.	.	2%[57.5 µM]	.
CCOc1cc(Cl)c(S(=O)(=O)n2cc(C)nc2CC)cc1Cl	-69%	16µM*	4%	15
Cc1ccc(NC(=O)CCOc2ccccc2)cc1	10µM*	48%	9%	-9
Cn1c(=O)c2c(nc(CN3CCN(C(=O)C4CC4)CC3)n2Cc2ccccc2Cl)n(C)c1=O	.	.	16%	.
C[C@H]1CN(C2COC2)CCN1c1ccc(Nc2cc(-c3ccnc(N4CCn5c(cc6c5CC(C)(C)C6)C4=O)c3CO)cn(C)c2=O)nc1	.	.	-10%	.
Cc1ccc(N(C)S(=O)(=O)c2ccc3[nH]c4c(c3c2)CCCC4)cc1	-20%	-11%	-27%	109*
Cn1ncnc1COc1nn2c(-c3cc(F)ccc3F)nnc2cc1C(C)(C)C	.	.	5%[57.5 µM]	.
COC(=O)c1ccc(Nc2nc(-c3ccncc3)nc3ccccc23)cc1OC	.	.	-11%[57.5 µM]	.
Cn1cc[nH]c1=S	-1%	12%	?	65*
Cc1ccc(/C=C/c2nc3ccccc3[nH]2)cc1	-72%	-68%	5µM*	31
FC(F)(F)c1cc(-c2ccc(CNc3nc(C4CCCC4)nc4ccccc34)cc2)ccn1	.	.	-9%[57.5 µM]	.
COc1cccc(NC(=O)Cn2c(=O)oc3cc(S(=O)(=O)N4CCCCC4)ccc32)c1	-40%	?	2%	116*
COc1cc(NS(=O)(=O)c2ccc3[nH]c4c(c3c2)CCCC4)cc(OC)c1OC	-55%	?	-16%	82*
Cc1cc(NS(=O)(=O)c2ccc(NC(=O)Cc3ccc(C)c(F)c3)cc2)no1	.	.	12%	.
C#C[C@]1(O)CC[C@H]2[C@@H]3CCc4cc(OC)ccc4[C@H]3CC[C@@]21C	5%	14%	2%	69*
CC(Cc1ccc(O)c(O)c1)(NN)C(=O)O (stereo not given)	-11%	3%	14µM*!	.
O=C1CCCC2=C1C(c1[nH]ncc1Cl)N=C(Nc1nc3cc([S+](=O)([O-])N4CCOCC4)ccc3o1)N2 (stereo not given)	.	.	-3%[57.5 µM]	.
CNc1oc(-c2cccc(-c3ccccc3)c2)nc1C#N	.	.	-10%[57.5 µM]	.
SMILES	HTT-AS act	HTT prom inh	NTMT1 inhibitor	DRV1 agonist
CCC(=C(c1ccccc1)c1ccc(OCCN(C)C)cc1)c1ccccc1	-26%	-16%	19µM*	.
CCOc1ccc(NC(=O)c2ccc(-c3nc4ccccc4[nH]3)cc2)cc1Cl	.	.	14%	.
Cc1ccc(-n2ncc3c(NCc4ccccc4)ncnc32)cc1Cl	0%	22%	5%	62*
Cc1ccc(S(=O)(=O)Nc2ccc(OC(F)(F)F)cc2C(=O)Nc2nc(-c3ccccc3)cs2)cc1	.	.	-3%	.
CNS(=O)(=O)c1cn(CC(=O)Nc2ccc(OC)c(Cl)c2)cc1S(=O)(=O)NC	-9%	3%	12%	-4
Cc1ccc(NCc2cccn2-c2nnc(N3CCCCCC3)s2)cc1	-62%	7.9µM*	1%	-20
CC1(C)CCCC2(C)c3c4c(c(=O)oc(=O)c3=CCC12)=CCC1C(C)(C)CCCC41C (stereo not given)	.	.	16%[29.8 µM]	.
